Calls of active or inactive are those of the source. Unless noted, the rule behind the calls is not given here.
What was measured:
[1] = A549 cell viability effects, profiling panel, calcein-AM fluorescence, 48 h, basal (AID 1162); conditions: higher = more signal; note: test concentration not given here
[2] = adipocyte viability effects, profiling panel, cell-based, 3T3-L1 adipocytes, calcein-AM fluorescence, 48 h, basal (AID 1163); conditions: 3T3-L1 adipocytes viability, higher = more signal; note: test concentration not given here
[3] = HepG2 cell viability effects, profiling panel, calcein-AM fluorescence, 48 h, basal (AID 1164); conditions: higher = more signal; note: test concentration not given here
[4] = MM1S cell viability effects, profiling panel, calcein-AM fluorescence, 48 h, basal (AID 1165); conditions: higher = more signal;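 note: viability of MM1S multiple myeloma cells under basal unstimulated conditions; test concentration not given here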
[5] = basal RPMI8226 viability, no added stimulus, profiling panel, cell-based, calcein-AM fluorescence, 48 h, PK04 Diversity Set (AID 1166); conditions: RPMI8226 myeloma viability, higher = more signal;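 note: cells grown under basal conditions without added stimulus; test concentration not given here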
[6] = basal HepG2 mitochondrial membrane potential changes, profiling panel, cell-based, JC-1 fluorescence, 24 h, 100 nL compound (AID 1167); conditions: higher = more signal; note: test concentration not given here
[7] = basal 3T3-L1 adipocyte mitochondrial potential changes, profiling panel, cell-based, JC-1 fluorescence, 3T3-L1 adipocytes, 24 h, 100 nL compound (AID 1168); conditions: JC-1 mitochondrial fluorescence, higher = more signal, called active from +8 up or from −8 down; note: test concentration not given here
[8] = basal RPMI8226 mitochondrial membrane potential changes, profiling panel, cell-based, JC-1 fluorescence, 24 h, 100 nL compound (AID 1169); conditions: RPMI8226 myeloma, JC-1 mitochondrial potential fluorescence, higher = more signal; note: test concentration not given here
[9] = basal MM1S mitochondrial membrane potential changes, profiling panel, cell-based, JC-1 fluorescence, 24 h, 100 nL compound (AID 1170); conditions: higher = more signal; note: test concentration not given here
[10] = A549 lung cancer cell viability effects, profiling panel, resazurin fluorescence, 24 h, PK04 Diversity Set (AID 1171); conditions: higher = more signal, called active from +8 up or from −8 down; note: test concentration not given here
[11] = HepG2 liver cancer cell viability effects, profiling panel, resazurin fluorescence, 24 h, PK04 Diversity Set (AID 1172); conditions: higher = more signal; note: test concentration not given here
[12] = basal S. cerevisiae growth modulation, no modifier, primary screen, OD600, strain BY4716, 24 h, basal condition (AID 1173); conditions: OD600, 24 h, higher = more signal, called active from +8 up or from −8 down
[13] = MM1S myeloma cell viability, profiling panel, resazurin fluorescence, basal, 24 h, PK04 Diversity Set (AID 1174); conditions: higher = more signal, called active from +8 up or from −8 down;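 note: MM1S multiple myeloma cell line; test concentration not given here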
[14] = molecular target: Dihydroorotate dehydrogenase (quinone), mitochondrial (Plasmodium falciparum (isolate 3D7)) (UniProt Q08210); experiment: PfDHODH enzyme inhibitors, primary screen, biochemical, C-terminal His tag, absorbance 600 nm (AID 1175); conditions: DCIP absorbance 600 nm, higher = more signal, called active from +8 up or from −8 down;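 note: recombinant parasite enzyme with a five histidine tag at its C terminus; test concentration not given here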
[15] = P. aeruginosa biofilm formation inhibitors, primary screen, strain PAO1, LB-PBS medium, absorbance 600 nm (AID 1176); note: test concentration not given here; conditions: P. aeruginosa PAO1 growth/biofilm, A600, 12 h; higher = more signal
[16] = S. cerevisiae RM11-1a growth modifiers, primary screen, strain RM11-1a, OD600, basal, 24 h (AID 1177); conditions: OD600, 24 h, higher = more signal, called active from +8 up or from −8 down;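 note: cultures grown under basal conditions with no added stressor; test concentration not given here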
[17] = E. coli acrAB mutant growth effects, primary screen, E. coli filamentation inducers, strain DRC39, OD650, 24 h (AID 1178); conditions: higher = more signal, called active from +8 up or from −8 down;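 note: growth measured as culture turbidity by optical density at 650 nm; test concentration not given here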
[18] = E. coli acrAB mutant growth effects, primary screen, E. coli filamentation inducers, strain DRC39, OD650, 48 h (AID 1179);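 note: screen aims at cell division blockers that make cells filament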; conditions: E. coli DRC39 delta-acrAB growth, higher = more signal, called active from +8 up or from −8 down
[19] = RPMI8226 myeloma cell viability, profiling panel, resazurin fluorescence, basal, 24 h, PK04 Diversity Set (AID 1180); conditions: higher = more signal;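 note: RPMI8826 multiple myeloma cell line at 5000 cells per well; test concentration not given here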
[20] = molecular target: E3 ubiquitin-protein ligase XIAP (Homo sapiens) (UniProt P98170); experiment: XIAP binders, primary screen, biophysical, small-molecule microarray, fluorescence 635 nm (AID 1181); conditions: small-molecule microarray binding, higher = more signal;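 note: score merges 667 nm emission and signal to noise over triplicate slides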
Chain of E3 ubiquitin-protein ligase XIAP (Homo sapiens) (P98170 whole entry, looked up): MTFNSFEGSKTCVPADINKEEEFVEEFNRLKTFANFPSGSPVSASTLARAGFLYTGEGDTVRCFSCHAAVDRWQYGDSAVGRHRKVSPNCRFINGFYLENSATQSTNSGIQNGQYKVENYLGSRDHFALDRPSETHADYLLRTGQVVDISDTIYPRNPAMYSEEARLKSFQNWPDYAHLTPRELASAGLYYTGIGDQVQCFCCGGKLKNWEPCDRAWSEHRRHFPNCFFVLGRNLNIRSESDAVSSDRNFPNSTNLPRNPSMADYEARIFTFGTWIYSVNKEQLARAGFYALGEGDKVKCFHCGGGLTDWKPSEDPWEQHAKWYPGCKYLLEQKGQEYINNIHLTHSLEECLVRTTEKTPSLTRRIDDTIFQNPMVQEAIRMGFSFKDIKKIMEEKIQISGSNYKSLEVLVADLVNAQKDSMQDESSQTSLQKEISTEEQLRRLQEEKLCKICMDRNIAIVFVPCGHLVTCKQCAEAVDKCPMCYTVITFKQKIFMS

Chain of Dihydroorotate dehydrogenase (quinone), mitochondrial (Plasmodium falciparum (isolate 3D7)) (Q08210 whole entry, looked up): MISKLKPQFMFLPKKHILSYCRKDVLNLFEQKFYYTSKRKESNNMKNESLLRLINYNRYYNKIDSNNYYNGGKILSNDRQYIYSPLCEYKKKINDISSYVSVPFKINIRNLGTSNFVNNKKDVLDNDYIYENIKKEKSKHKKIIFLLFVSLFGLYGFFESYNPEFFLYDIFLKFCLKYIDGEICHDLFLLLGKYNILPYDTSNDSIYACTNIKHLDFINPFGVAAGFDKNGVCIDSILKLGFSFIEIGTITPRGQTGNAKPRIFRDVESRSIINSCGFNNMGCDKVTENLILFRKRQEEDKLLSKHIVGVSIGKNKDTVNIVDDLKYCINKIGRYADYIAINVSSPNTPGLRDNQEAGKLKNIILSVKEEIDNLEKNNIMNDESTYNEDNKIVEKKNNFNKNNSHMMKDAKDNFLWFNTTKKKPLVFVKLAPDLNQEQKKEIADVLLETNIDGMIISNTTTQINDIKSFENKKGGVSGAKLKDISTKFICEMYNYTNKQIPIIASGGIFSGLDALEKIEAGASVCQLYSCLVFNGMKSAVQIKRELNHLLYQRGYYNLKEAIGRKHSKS

Structure (SMILES) | z-score [1] | z-score [2] | z-score [3] | z-score [4] | z-score [5] | z-score [6] | z-score [7] | z-score [8] | z-score [9] | z-score [10] | z-score [11] | z-score [12] | z-score [13] | composite z-score [14] | z-score [15] | z-score [16] | z-score [17] | z-score [18] | z-score [19] | composite z-score [20]
O=C1[C@H]2C=C(Br)[C@H](C[C@@H]2OCCOCCO)[C@@]12CO2 | -0.43 | -0.577 | -0.96 | -0.368 | -0.674 | -1.33 | -0.454 (inactive) | 0.406 | -0.137 | -0.274 (inactive) | -0.0029 | 1.2 (inactive) | -0.478 (inactive) | 0.857 (inactive) | 0.379 (inactive) | 1.4 (inactive) | -0.308 (inactive) | -1.05 (inactive) | -0.608 | -0.201
O=c1cccc(-c2cccc3ccccc23)o1 | -1.07 | -0.893 | 0.0962 | -1.09 | -1.84 | 0.113 | 1.05 (inactive) | 0.608 | -1.07 | 0.058 (inactive) | -0.0368 | -14.1 (active) | -0.0171 (inactive) | -2.39 (inactive) | 0.794 (inactive) | -1.95 (inactive) | -0.0645 (inactive) | -0.0042 (inactive) | 0.024 | 0.126
Cc1ccc(C(C)CC(O)C2C=CC3C(=O)NC(=O)C3N2Nc2ccccn2)o1 (stereo not given) | 0.378 | -0.671 | 1.37 | -0.333 | 0.635 | 0.117 | -0.0169 (inactive) | -0.263 | -0.408 | -0.793 (inactive) | -0.668 | 0.258 (inactive) | -1.19 (inactive) | 0.936 (inactive) | 1.04 (inactive) | 0.735 (inactive) | 0.168 (inactive) | 0.215 (inactive) | -0.355 | -0.127
CCOC(=O)C[C@H]1[C@H](OC(=O)c2cc3ccccc3oc2=O)[C@@H](NC(=O)c2ccc3ccccc3c2)c2cc(OCCCO)ccc2N1C(=O)c1ccccc1 | 0.659 | 2.7 | 0.582 | 0.0168 | -0.608 | -1.3 | 0.571 (inactive) | 0.416 | 0.755 | -1.01 (inactive) | -0.438 | -1.31 (inactive) | -0.382 (inactive) | -2.91 (inactive) | -0.647 (inactive) | -0.283 (inactive) | -0.464 (inactive) | -1.03 (inactive) | -0.486 | 0.0871
C=CCC(OC(C)=O)[C@@H]1[C@@H](N(Cc2ccc(-c3ccccc3)cc2)C(=O)c2ccc(C)cc2)c2cc(OCCCO)ccc2N1C(=O)Cc1ccc(OC)cc1 (stereo not given in full) | 0.837 | 0.705 | 2.23 | 0.711 | 0.815 | 4.08 | -0.172 (inactive) | 0.768 | -0.496 | 0.267 (inactive) | 0.989 | -0.397 (inactive) | 1.02 (inactive) | -1.17 (inactive) | -0.312 (inactive) | -1.65 (inactive) | -0.104 (inactive) | 0.393 (inactive) | 0.72 | -0.165
CN(C)CCCCNC(=O)[C@@H]1C[C@@H]2C(=O)N[C@@H](CCCCN)C(=O)N2[C@@H]1c1cccc(OCCO)c1 | -0.144 | -0.736 | -1.03 | -0.058 | 0.376 | -1.01 | -0.0937 (inactive) | -0.737 | -0.0289 | -0.391 (inactive) | 0.0914 | -0.191 (inactive) | -0.332 (inactive) | -0.318 (inactive) | 0.836 (inactive) | -0.147 (inactive) | -0.383 (inactive) | -1 (inactive) | -0.165 | -0.32
CCN(CC)c1ccc(N2CC=CC34O[C@@H]5C=CCCOC(=O)C5[C@H]3C(=O)N(CCCO)[C@@H]4C2=O)cc1 (stereo not given in full) | -0.0905 | 0.848 | 0.0124 | -0.0503 | -0.402 | 0.723 | 0.673 (inactive) | 0.0131 | 0.744 | -0.209 (inactive) | -0.704 | -1.25 (inactive) | 0.61 (inactive) | -0.429 (inactive) | 0.525 (inactive) | -0.294 (inactive) | 1.21 (inactive) | 0.764 (inactive) | 0.237 | -0.516
CCN(CC)c1ccc(N2CC=CC34O[C@@H]5C=CCOC(=O)[C@@H]5[C@H]3C(=O)N(CCCCCO)[C@@H]4C2=O)cc1 (stereo not given in full) | -0.46 | 1.1 | -0.0753 | -0.0913 | 0.199 | 0.497 | 0.876 (inactive) | 0.0564 | 1.65 | -0.0833 (inactive) | 0.34 | 0.0663 (inactive) | 1.08 (inactive) | 0.618 (inactive) | -0.193 (inactive) | -0.272 (inactive) | 0.831 (inactive) | 0.349 (inactive) | 0.225 | 0.532
COC(=O)[C@@]1(Cc2ccc(F)cc2)[C@H]2c3cc(C(=O)N(C)C)n(CCc4c[nH]c5ccc(OC)cc45)c3C[C@H]2CN1C(=O)c1ccccc1 | -0.906 | 0.813 | -0.885 | -0.64 | -1.79 | 0.922 | -0.939 (inactive) | -0.262 | -1.82 | -0.752 (inactive) | -0.643 | 0.971 (inactive) | -2 (inactive) | -2.26 (inactive) | 4.65 (inactive) | 0.679 (inactive) | -0.562 (inactive) | -0.681 (inactive) | -1.59 | 0.326
